Active and inactive are the calls of the source. Rule for the calls: active = hit-call score of the fitted dose curve at least 0.9, where 1 is the maximum; inactive = score below 0.9.
read-out: Hypoxia-inducible factor 1-alpha (Homo sapiens) (UniProt Q16665); assay: LTEA_HepaRG_HIF1A: Life Technologies and Expression Analysis (LTEA) Assay for Hypoxia-inducible factor 1 (HIF1A) Trancription factor using HepaRG (AID 2283503); conditions: mRNA level, 48 h; actives raise or lower the signal;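 note: HIF1A transcript by TaqMan qRT-PCR normalized to ACTB GAPDH and POLR2A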
Outline: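 Gain- or loss-of-signal HIF1A mRNA changes are fitted against a DMSO baseline. HepaRG cultures receive eight concentrations, highest 100 uM, for 48 h in serum-free induction medium with 0.5% DMSO.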

Sequence of Hypoxia-inducible factor 1-alpha (Homo sapiens) (Q16665 whole entry, looked up): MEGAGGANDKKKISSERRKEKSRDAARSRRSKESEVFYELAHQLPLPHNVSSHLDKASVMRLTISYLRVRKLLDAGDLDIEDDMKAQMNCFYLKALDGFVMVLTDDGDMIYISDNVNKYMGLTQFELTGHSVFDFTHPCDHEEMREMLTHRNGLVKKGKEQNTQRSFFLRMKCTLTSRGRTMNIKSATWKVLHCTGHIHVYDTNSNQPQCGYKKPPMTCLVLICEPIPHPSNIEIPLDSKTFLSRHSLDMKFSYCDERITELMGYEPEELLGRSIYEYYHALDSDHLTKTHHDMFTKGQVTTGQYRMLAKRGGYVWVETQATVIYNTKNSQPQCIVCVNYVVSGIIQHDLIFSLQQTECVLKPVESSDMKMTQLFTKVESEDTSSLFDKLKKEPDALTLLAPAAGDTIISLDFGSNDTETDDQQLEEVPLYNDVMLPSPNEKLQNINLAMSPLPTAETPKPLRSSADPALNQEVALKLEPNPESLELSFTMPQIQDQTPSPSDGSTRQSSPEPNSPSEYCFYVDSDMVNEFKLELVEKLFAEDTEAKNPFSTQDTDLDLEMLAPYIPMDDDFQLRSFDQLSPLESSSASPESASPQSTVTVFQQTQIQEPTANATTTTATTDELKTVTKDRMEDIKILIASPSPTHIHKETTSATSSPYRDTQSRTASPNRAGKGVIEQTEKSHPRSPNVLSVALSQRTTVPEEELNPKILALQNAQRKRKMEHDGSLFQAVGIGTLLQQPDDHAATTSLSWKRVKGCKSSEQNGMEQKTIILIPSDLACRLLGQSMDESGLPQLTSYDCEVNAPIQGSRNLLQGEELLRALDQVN

Structure (SMILES)	outcome
CCCCC(CC)COC(=O)CCCCCCCC(=O)OCC(CC)CCCC (stereo unspecified)	inactive
C=CCc1ccc(OC)c(OC)c1	inactive
CC(=O)O	inactive
CC(C)(O)c1ccc(CNC(=O)c2cccnc2Oc2ccc(F)cc2)cc1	inactive
NC1CCCCC1	inactive
O=C(NS(=O)(=O)/C=C/c1cccs1)c1ccc(F)cc1Br	inactive
O=C(O)c1cccnc1	inactive
O=C(Oc1ccccc1)c1cccc(C(=O)Oc2ccccc2)c1	inactive
CCCC(=O)O	inactive
COC(=O)CCC(=O)OC	inactive
CC(=O)OCC(COC(C)=O)OC(C)=O	inactive
O=C1CCCCC1	inactive
CC(COCC(C)OC(=O)c1ccccc1)OC(=O)c1ccccc1 (stereo unspecified)	inactive
CC(C)COC(=O)CCCCC(=O)OCC(C)C	inactive
CC(C)c1cccc(C(C)C)c1	inactive
C/C=C/c1ccc(OC)cc1	inactive
CN(C)CCCN(C)CCCN(C)C	inactive
CCOCCOCCO	inactive
CCCCC(CC)COP(=O)(OCC(CC)CCCC)OCC(CC)CCCC (stereo unspecified)	inactive
CCCCCCCCCCCCCCCCO	inactive
CCCCCCC(CCCCCCCCCCC(=O)OCC(COC(C)=O)OC(C)=O)OC(C)=O (stereo unspecified)	inactive
NC(=Nc1ccccc1)Nc1ccccc1	inactive
CCCCCCCC(=O)OC	inactive
CCCCC(CC)CO (stereo unspecified)	inactive
O=C(N[C@@H](c1ccccc1)[C@@H]1CCCCN1)c1cccc(C(F)(F)F)c1Cl	inactive
CCN(CC)CCOc1ccc(C(=C(Cl)c2ccccc2)c2ccccc2)cc1	inactive

read-out: 3-Hydroxy-3-Methylglutaryl-CoA Synthase 2 (HMGCS2), HMGCS2 (gene 3158); assay: LTEA_HepaRG_HMGCS2: Life Technologies and Expression Analysis (LTEA) Assay for 3-Hydroxy-3-Methylglutaryl-CoA Synthase 2 (HMGCS2) using HepaRG (AID 2283504); conditions: mRNA level, 48 h; actives raise or lower the signal
Outline: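 Readout is HMGCS2 transcript by qRT-PCR, housekeeping-normalised (ACTB/GAPDH/POLR2A) and fitted bidirectionally against 0.5% DMSO. Differentiated HepaRG cells received chemicals 48 h, duplicate wells, eight half-log concentrations topping at 100 uM.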

Structure (SMILES)	outcome	AC50
C=CCc1ccc(OC)c(OC)c1	inactive	–
CC(C)(O)c1ccc(CNC(=O)c2cccnc2Oc2ccc(F)cc2)cc1	inactive	–
NC1CCCCC1	inactive	–
CC(=O)O[C@]1(C(C)=O)CC[C@H]2[C@@H]3C=C(Cl)C4=CC(=O)[C@@H]5C[C@@H]5[C@]4(C)[C@H]3CC[C@@]21C	–	67.1 µM (active)
O=C(O)c1cccnc1	inactive	–
O=C(Oc1ccccc1)c1cccc(C(=O)Oc2ccccc2)c1	inactive	–
CCCC(=O)O	inactive	–
COC(=O)CCC(=O)OC	inactive	–
O=C1CCCCC1	inactive	–
CC(COCC(C)OC(=O)c1ccccc1)OC(=O)c1ccccc1 (stereo unspecified)	inactive	–
C/C=C/c1ccc(OC)cc1	inactive	–
CN(C)CCCN(C)CCCN(C)C	inactive	–
CCOCCOCCO	inactive	–
CCCCC(CC)COP(=O)(OCC(CC)CCCC)OCC(CC)CCCC (stereo unspecified)	inactive	–
CCCCCCC(CCCCCCCCCCC(=O)OCC(COC(C)=O)OC(C)=O)OC(C)=O (stereo unspecified)	inactive	–
NC(=Nc1ccccc1)Nc1ccccc1	inactive	–
CCCCCCCC(=O)OC	inactive	–
CCCCC(CC)CO (stereo unspecified)	inactive	–
CCN(CC)CCOc1ccc(C(=C(Cl)c2ccccc2)c2ccccc2)cc1	–	29.2 µM (active)

read-out: HGF (gene 3082); assay: LTEA_HepaRG_HGF: Life Technologies and Expression Analysis (LTEA) Assay for Hepatocyte Growth Facto (HGF) using HepaRG (AID 2283505); conditions: mRNA level, 48 h; actives raise or lower the signal
Outline: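 HGF transcript was quantified by TaqMan qRT-PCR against three housekeeping genes after 48 h treatment of HepaRG cells. Exposure ran in duplicate over eight half-log steps topping at 100 uM in 0.5% DMSO vehicle.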

Structure (SMILES)	outcome
CCCCC(CC)COC(=O)CCCCCCCC(=O)OCC(CC)CCCC (stereo unspecified)	inactive
C=CCc1ccc(OC)c(OC)c1	inactive
CC(=O)O	inactive
CC(C)(O)c1ccc(CNC(=O)c2cccnc2Oc2ccc(F)cc2)cc1	inactive
NC1CCCCC1	inactive
CC(=O)O[C@]1(C(C)=O)CC[C@H]2[C@@H]3C=C(Cl)C4=CC(=O)[C@@H]5C[C@@H]5[C@]4(C)[C@H]3CC[C@@]21C	inactive
O=C(NS(=O)(=O)/C=C/c1cccs1)c1ccc(F)cc1Br	inactive
O=C(Oc1ccccc1)c1cccc(C(=O)Oc2ccccc2)c1	inactive
CCCC(=O)O	inactive
COC(=O)CCC(=O)OC	inactive
CC(=O)OCC(COC(C)=O)OC(C)=O	inactive
O=C1CCCCC1	inactive
CC(COCC(C)OC(=O)c1ccccc1)OC(=O)c1ccccc1 (stereo unspecified)	inactive
CC(C)COC(=O)CCCCC(=O)OCC(C)C	inactive
CC(C)c1cccc(C(C)C)c1	inactive
C/C=C/c1ccc(OC)cc1	inactive
CN(C)CCCN(C)CCCN(C)C	inactive
CCOCCOCCO	inactive
CCCCC(CC)COP(=O)(OCC(CC)CCCC)OCC(CC)CCCC (stereo unspecified)	inactive
CCCCCCCCCCCCCCCCO	inactive
CCCCCCC(CCCCCCCCCCC(=O)OCC(COC(C)=O)OC(C)=O)OC(C)=O (stereo unspecified)	inactive
NC(=Nc1ccccc1)Nc1ccccc1	inactive
Cc1cn([C@H]2C=C[C@@H](CO)O2)c(=O)[nH]c1=O	inactive
CCCCCCCC(=O)OC	inactive
CCCCC(CC)CO (stereo unspecified)	inactive
O=C(N[C@@H](c1ccccc1)[C@@H]1CCCCN1)c1cccc(C(F)(F)F)c1Cl	inactive
CCN(CC)CCOc1ccc(C(=C(Cl)c2ccccc2)c2ccccc2)cc1	inactive

read-out: Insulin Like Growth Factor 1 (IGF1), IGF1 (gene 3479); assay: LTEA_HepaRG_IGF1: Life Technologies and Expression Analysis (LTEA) Assay for Insulin Like Growth Factor 1 (IGF1) using HepaRG (AID 2283506); conditions: mRNA level, 48 h; actives raise or lower the signal
Outline: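 Endpoint: IGF1 mRNA change by qRT-PCR, housekeeping-normalized, fitted bidirectionally relative to 0.5% DMSO vehicle. Human HepaRG cells were treated 48 h in serum-free induction medium, eight half-log concentrations topping at 100 uM.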

Structure (SMILES)	outcome	AC50
CCCCC(CC)COC(=O)CCCCCCCC(=O)OCC(CC)CCCC (stereo unspecified)	inactive	–
C=CCc1ccc(OC)c(OC)c1	inactive	–
CC(=O)O	inactive	–
CC(C)(O)c1ccc(CNC(=O)c2cccnc2Oc2ccc(F)cc2)cc1	–	50 µM (active)
NC1CCCCC1	inactive	–
CC(=O)O[C@]1(C(C)=O)CC[C@H]2[C@@H]3C=C(Cl)C4=CC(=O)[C@@H]5C[C@@H]5[C@]4(C)[C@H]3CC[C@@]21C	–	50 µM (active)
O=C(NS(=O)(=O)/C=C/c1cccs1)c1ccc(F)cc1Br	–	31.1 µM (active)
O=C(O)c1cccnc1	inactive	–
O=C(Oc1ccccc1)c1cccc(C(=O)Oc2ccccc2)c1	inactive	–
CCCC(=O)O	inactive	–
COC(=O)CCC(=O)OC	inactive	–
CC(=O)OCC(COC(C)=O)OC(C)=O	inactive	–
O=C1CCCCC1	inactive	–
CC(COCC(C)OC(=O)c1ccccc1)OC(=O)c1ccccc1 (stereo unspecified)	inactive	–
CC(C)COC(=O)CCCCC(=O)OCC(C)C	inactive	–
CC(C)c1cccc(C(C)C)c1	inactive	–
C/C=C/c1ccc(OC)cc1	inactive	–
CN(C)CCCN(C)CCCN(C)C	inactive	–
CCOCCOCCO	inactive	–
CCCCC(CC)COP(=O)(OCC(CC)CCCC)OCC(CC)CCCC (stereo unspecified)	inactive	–
CCCCCCCCCCCCCCCCO	inactive	–
CC(N)=O	inactive	–
CCCCCCC(CCCCCCCCCCC(=O)OCC(COC(C)=O)OC(C)=O)OC(C)=O (stereo unspecified)	inactive	–
NC(=Nc1ccccc1)Nc1ccccc1	inactive	–
Cc1cn([C@H]2C=C[C@@H](CO)O2)c(=O)[nH]c1=O	inactive	–
CCCCCCCC(=O)OC	inactive	–
CCCCC(CC)CO (stereo unspecified)	inactive	–
O=C(N[C@@H](c1ccccc1)[C@@H]1CCCCN1)c1cccc(C(F)(F)F)c1Cl	–	17.9 µM (active)
CCN(CC)CCOc1ccc(C(=C(Cl)c2ccccc2)c2ccccc2)cc1	–	13.3 µM (active)

— PubChem BioAssay (EPA / NIEHS)
